Assay results as given in PubChem BioAssay AID463173 (ICCB-Longwood Screening Facility, Harvard Medical School, 2010).
Out of some 52,000 compounds screened, about 1,700 (3.3%) were called active. Rule as the data show it: active = survival mostly below about 52% (no sharp cut-off); inactive = mostly above about 56%. The full list was thinned out, with actives kept by preference.

Test system: Wild type
Assay: S. aureus survival, RN4220 and DeltatarO strains – OD600, teichoic acid synthesis inhibitors, primary screen (AID 463173)
Settings: S. aureus RN4220 wild type/DeltatarO growth, OD600, 18 h, hits give low values, concentration not given here

Compound	survival
CCCc1nc2ccccc2c(=O)n1-c1ccccc1	127% (inactive)
COc1ccc(C(=O)Nc2ccc(Cl)cc2C(=O)c2ccccc2)c(OC)c1	-2% (active)
COC(=O)C1=C(C)OC(N)=C(C#N)C12C(=O)Nc1ccc(C)cc12 (stereo not drawn)	96% (inactive)
COc1ccc(-c2nc(CN3C(=O)CN=C(c4ccccc4)c4ccccc43)c(C)o2)cc1OC	96% (inactive)
COc1cccc(-n2c(/C=C\c3ccc(Cl)cc3)nc3ccccc3c2=O)c1	48% (inactive)
Cc1ccc(-c2nc(CN3C(=O)CN=C(c4ccccc4)c4ccccc43)c(C)o2)cc1	72% (inactive)
O=C(COc1ccc(Br)cc1)Nc1ccc(Cl)cc1C(=O)c1ccccc1	72% (inactive)
CN(C)c1ccc(NC(=O)c2sc3nc4c(cc3c2N)N2CCC4CC2)cc1	114% (inactive)
Cn1c(=O)n(C)c2cc(CNCCc3ccc(F)cc3)ccc21	86% (inactive)
CCCC1(CCC)C(=O)NC(=Nc2ccccc2)NC1=O	107% (inactive)
Cc1ccccc1-c1nc(CN2C(=O)CN=C(c3ccccc3)c3ccccc32)c(C)o1	2% (active)
c1cc(C2CCNCC2)ccn1	104% (inactive)
Nc1c2c(nc3sc4c(c13)CCCC4)CCCC2	118% (inactive)
Cc1ccc2scc(N3CCN(C)CC3)c(=O)c2c1	136% (inactive)
Cc1ccccc1-n1c(/C=C/c2ccccc2F)nc2ccccc2c1=O	7% (active)
O=c1c2ccccc2nc(/C=C/c2ccccc2)n1-c1ccccc1F	97% (inactive)
Cc1cccc(-n2nc(C)c3c2NC(=O)CSC3c2ccccc2Cl)c1 (stereo not drawn)	64% (inactive)
CCOc1ccc(-n2c(/C=C/c3ccccc3)nc3ccccc3c2=O)cc1	136% (inactive)
O=C(Nc1ccc(Br)cc1C(=O)c1ccccc1Cl)c1ccccc1F	76% (inactive)
O=c1c2ccccc2nc(/C=C/c2ccccc2F)n1-c1cccc(O)c1	11% (active)
COc1cccc(-n2c(/C=C/c3ccccc3O)nc3ccccc3c2=O)c1	20% (inactive)
C1CNC2NCCNC2N1 (stereo not drawn)	125% (inactive)
O=c1[nH]c2ccccc2c(=O)n1-c1ccc(Cl)c(Cl)c1	91% (inactive)
